High-throughput results as filed in PubChem BioAssay.
Pol iota inh = DNA polymerase iota (human) inhibition | Potency, µM (series often up to 115 µM), actives largely listed as inhibitors | Pol iota fluorescent replication assay, 10 min | Q9UNA4 | 1% of 390,000 active
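Fluorescent replication assay read twice, at 0 min and 10 min after adding 50 nM (final) substrate. Enzyme (10 nM) and compounds were first incubated 15 min at room temperature; enzyme-free buffer wells were negative controls.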
WRN inhibitor = inhibitors of human WRN helicase; Potency, µM (top dose mostly 114 µM), most hits filed as inhibitors; WRN helicase unwinding, fluorescent forked duplex, kinetic; Q14191; 0.46% of 360,000 active; note: nearly all actives have a fitted effect of over 55% in size
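WRN at 20 nM final preincubated with compound 15 min at room temperature; reaction started with 100 nM fluorophore/quencher forked duplex oligonucleotide and 2 mM ATP final. Unwinding followed kinetically by red fluorescence (ex 525, em 598 nm).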
POLK inh = blocks human DNA polymerase kappa activity. Q9UBT6. purified Pol kappa, fluorescent DNA synthesis assay, 10 min. Potency, µM (titrated, usually from 107 µM), most hits filed as inhibitors. 0.53% of 400,000 active
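First, compounds were pin-transferred onto 10 nM Pol kappa. After 15 min at room temperature, substrate was added to 50 nM final. Fluorescence was then measured kinetically at 0 and 10 min.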
FEN1 inh = human FEN1 inhibition. P39748. Recombinant FEN1 flap cleavage, fluorescence, 15 min. Potency, µM (doses to about 114 µM), most hits filed as inhibitors. 0.35% of 390,000 active; note: nearly all actives have a fitted effect of over 65% in size
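Steps: FEN1 (10 nM) dispensed; compound added by pin tool; 15 min at room temperature; substrate added to 50 nM final; reads at 0 min and 15 min; data normalized and fitted (four-parameter Hill).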
POLB inh = blocks human DNA polymerase beta activity. 1.3% of 340,000 active. Pol beta primer extension/strand displacement, fluorescence kinetic. Potency, µM (titrated, usually from 114 µM), most hits filed as inhibitors
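Enzyme-only controls used 10 nM Pol beta; buffer lacking enzyme served as negative control. Compound preincubated 15 min, then 50 nM substrate added; 0 and 10 min reads at room temperature.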
POLH inh = DNA polymerase eta (human) inhibition; Q9Y253; recombinant Pol eta, fluorescent DNA replication assay; Potency, µM (highest dose often 114 µM), actives largely listed as inhibitors; 1.2% of 390,000 active; AID 588591
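Fluorescent replication assay: 50 nM final substrate added after a 15 min room-temperature compound preincubation with 10 nM enzyme. Signal taken at 0 min and again at 10 min.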
Of the large screens only hits and unclear results are named; the others gave an inactive call; ! = a repeat was not active. In the library only some 2.4% were active in any assay of this set; here they are far more common. Calls come from the whole dose curve; as a rule, active = well fitted curve in the direction sought with a large enough effect; inconclusive = small, poorly fitted or top-dose-only effect, or another doubt; inactive = no such curve, though single readings can be large; an effect the other way counts as inactive or inconclusive.

COc1cccc(/C=C/C(=O)OCC(=O)NCc2ccco2)c1	Pol iota inh inconclusive, POLK inh inconclusive, POLB inh 45µM, POLH inh inconclusive
COc1ccc(-c2nc(-c3ccc(NC(=O)c4ccncc4)cc3)no2)cc1OC	none
CC1=NN(c2ccc(C)cc2C)C(=O)C1C(c1cccc(O)c1)C1C(=O)N(c2ccc(C)cc2C)N=C1C (configuration not stated)	Pol iota inh 1.26µM
COc1cc2c(cc1OC)-c1c(oc3cc(O)cc(O)c3c1=O)CO2	POLK inh 32µM (no result: Pol iota inh, WRN inhibitor, FEN1 inh, POLB inh, POLH inh)
O=C(COC(=O)c1ccccc1Cl)NCc1ccco1	Pol iota inh inconclusive, WRN inhibitor inconclusive, POLH inh inconclusive (no result: POLB inh)
CC(C)(C)c1ccc(NC(=O)COC(=O)c2ccccc2OCC(=O)Nc2ccc(Br)cc2)cc1	none (no result: WRN inhibitor, POLB inh, POLH inh)
Cc1sc2ccccc2[n+]1CCC[n+]1c(C)sc2ccccc21	Pol iota inh inconclusive (no result: WRN inhibitor, POLB inh, POLH inh)
CNC(=O)c1nnsc1S(=O)(=O)c1ccc(Cl)cc1	Pol iota inh inconclusive, WRN inhibitor 7.94µM
Nn1cnnc1N/N=C/c1ccc(F)cc1	Pol iota inh 15.8µM, FEN1 inh inconclusive
CN(C)c1ccc(C(=O)OCC(=O)Nc2ccc(S(N)(=O)=O)cc2)cc1	Pol iota inh inconclusive, WRN inhibitor 44.7µM, POLK inh 50.1µM, FEN1 inh inconclusive, POLB inh inconclusive, POLH inh inconclusive
CCOC(=O)c1c2c3c(c(Cl)ccc3[nH]c1=O)C(=O)c1ccccc1-2	Pol iota inh inconclusive, POLK inh inconclusive, POLB inh inconclusive, POLH inh 79µM
Cc1c(O)nc2sc3ccccc3n2c1=O	none (no result: Pol iota inh, WRN inhibitor, POLK inh, FEN1 inh, POLH inh)
CC(C)(C)c1ccc(C(=O)N/C(=C\c2ccco2)C(=O)O)cc1	POLB inh inconclusive
Cc1ccc(C(=O)c2ccc([N+](=O)[O-])cc2)cc1	none
CC(C)n1c(SCC(=O)Nc2nncs2)nnc1-c1ccco1	Pol iota inh 15.8µM, WRN inhibitor inconclusive, POLK inh 79.4µM, FEN1 inh inconclusive, POLB inh 20µM, POLH inh 7.94µM
O=C(O)c1ccccc1OS(=O)(=O)O	none (no result: Pol iota inh, WRN inhibitor, FEN1 inh, POLB inh, POLH inh)
Cc1ccc(NC(=O)CSc2nc(-c3cccs3)nc3cc(=O)[nH]n23)cc1C	Pol iota inh 89.1µM, POLB inh 50.1µM (no result: WRN inhibitor)
CSCC[C@@H]1NC(=O)[C@@H](NC(=O)[C@H](CCCNC(=N)N)NC(=O)[C@H](CC(C)C)NC(=O)[C@H](CCSC)NC(=O)[C@H](CC(=O)O)NC(=O)[C@H](Cc2ccccc2)NC(=O)[C@@H](N)CC(=O)O)CSSC[C@@H](C(=O)N[C@@H](Cc2c[nH]c3ccccc23)C(=O)N[C@@H](CCC(N)=O)C(=O)N[C@@H](Cc2ccc(O)cc2)C(=O)O)NC(=O)[C@@H]2CCCN2C(=O)[C@H](CCCNC(=N)N)NC(=O)[C@H](Cc2ccccc2)NC(=O)[C@H](C(C)C)NC(=O)[C@H](CCCNC(=N)N)NC(=O)CNC(=O)[C@H](CC(C)C)NC1=O	none (no result: Pol iota inh, WRN inhibitor, FEN1 inh, POLB inh, POLH inh)
CC(C)c1ccc(NC(=O)CCC(=O)NCc2ccco2)cc1	none
C[C@@H]1[C@H](c2ccccc2)OCCS(=O)(=O)N1Cc1cccc(Cl)c1	none (no result: WRN inhibitor, POLB inh, POLH inh)
Cc1ccc(-n2nnc3c(sc4nc(C)c(C)cc43)c2=O)cc1Cl	none (no result: WRN inhibitor)
CN(C)CCCNc1nc2cc(-c3ccsc3)sc2c(=O)n1C	none (no result: Pol iota inh, POLK inh, FEN1 inh, POLB inh, POLH inh)
O=c1cc(-c2ccco2)oc2c1ccc1ccccc12	POLB inh 17.8µM, POLH inh inconclusive
CCOc1cc(CNc2ccc(O)cc2)cc(Br)c1OCc1ccccc1	Pol iota inh 39.8µM (no result: WRN inhibitor)
N#C/C(=C/c1ccco1)C(N)=S	Pol iota inh inconclusive, POLB inh 20µM
Cc1ccc(CN(Cc2cc3cc(C)ccc3[nH]c2=O)Cc2nnnn2Cc2ccccc2)cc1	none (no result: WRN inhibitor, POLB inh, POLH inh)
NS(=O)(=O)c1ccc(S(=O)(=O)N2CCN(c3nc(-c4cccs4)nc4ccccc34)CC2)cc1	none (no result: WRN inhibitor, POLB inh, POLH inh)
O=C(N/N=C/c1ccc(-c2cccc([N+](=O)[O-])c2)o1)c1ccc([N+](=O)[O-])cc1	none
Cc1cccc(NC(=O)/C=C/c2cccs2)n1	POLK inh inconclusive, POLB inh 50.1µM
O=C(Nc1cc(Cl)cc(Cl)c1)c1coc(=O)c(Br)c1	Pol iota inh 28µM, WRN inhibitor inconclusive, POLK inh 79µM, FEN1 inh inconclusive, POLB inh 28µM, POLH inh inconclusive
CC(=O)NN1C(=O)c2ccc(Oc3ccc([N+](=O)[O-])cc3)cc2C1=O	none
Cc1cc(C)c2oc(C(=O)Nc3ccc(S(=O)(=O)Nc4nccs4)cc3)cc(=O)c2c1	Pol iota inh 79.4µM, POLK inh inconclusive, POLB inh inconclusive, POLH inh inconclusive
O=C(COc1ccccc1C(=O)Nc1cccc(F)c1)Nc1ccc(Br)cc1	none (no result: WRN inhibitor, POLB inh, POLH inh)
COc1ccccc1NC(=O)c1cc2ccc(O)cc2o/c1=N\O	WRN inhibitor inconclusive, POLH inh inconclusive
COC1=CC(=O)C(C2CC(=O)c3c(O)cc(O)cc3O2)=CC1=O (configuration not stated)	Pol iota inh inconclusive, WRN inhibitor 28.2µM, POLK inh 31.6µM, FEN1 inh 50.1µM, POLH inh inconclusive (no result: POLB inh)
